Tau ThT inhib: blocks human tau fibril formation measured by thioflavin T | 2.1% of 270,000 active | Potency, µM (highest dose often 57.4 µM), inactives show at the top dose activity, negative = inhibition, usual class: inhibitors | P10636 | recombinant tau K18 P301L, heparin-induced fibrillization, ThT fluorescence; further: nearly all actives have a fitted effect of over 55% in size
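Heparin-induced fibrillization of the P301L-mutant K18 repeat-domain fragment of human tau was followed by ThT binding in quantitative high-throughput format.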
Tau FP inhib: tau fibrillization inhibition (FP); P10636; K18 P301L tau heparin fibrillization, Alexa594 FP, 6 h; Potency, µM (doses to about 57.7 µM), for the others: at the highest dose activity, negative = inhibition, actives largely listed as inhibitors; 0.39% of 280,000 active; further: nearly all actives have a fitted effect of over 55% in size
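K18 P301L tau (15 uM unlabeled/0.24 uM Alexa 594-labeled, final) + compound + heparin 20 uM final; 100 mM NaOAc pH 7; 6 hr 37 C; ThT 30 uM final added, 1 hr RT; FP ex 555/em 632 nm.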
RORgamma inh: inhibitors of mouse ROR gamma transcriptional activity. P51450. Drosophila S2 Gal4-RORgamma UAS-luciferase reporter, 20 h. Potency, µM (titrated, usually from 53.6 µM), without a hit: top-dose activity change, negative = inhibition, hits mostly inhibitors. 5.4% of 310,000 active. AID 2551; further: nearly all actives have a fitted effect of over 60% in size
Target sequence (P51450 whole entry, looked up, the tested form may be a part): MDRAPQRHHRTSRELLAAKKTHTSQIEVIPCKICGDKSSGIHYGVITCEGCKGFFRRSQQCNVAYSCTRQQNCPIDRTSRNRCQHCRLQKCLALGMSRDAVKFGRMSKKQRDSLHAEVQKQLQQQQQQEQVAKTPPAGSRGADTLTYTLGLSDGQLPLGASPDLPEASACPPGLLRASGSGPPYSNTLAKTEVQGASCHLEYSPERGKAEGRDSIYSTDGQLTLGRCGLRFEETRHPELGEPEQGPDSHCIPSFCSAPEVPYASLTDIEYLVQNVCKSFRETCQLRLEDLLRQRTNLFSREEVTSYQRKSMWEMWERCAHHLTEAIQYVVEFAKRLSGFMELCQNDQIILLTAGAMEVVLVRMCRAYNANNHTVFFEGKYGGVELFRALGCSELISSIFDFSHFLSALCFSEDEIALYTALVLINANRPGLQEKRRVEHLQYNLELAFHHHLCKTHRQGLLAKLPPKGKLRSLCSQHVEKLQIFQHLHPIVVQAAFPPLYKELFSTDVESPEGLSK
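Stable Schneider cell line, Gal4 DNA-binding domain fused to ROR gamma, UAS-luciferase. Cmpd 1 hr RT → CuSO4 700 uM final → 20 hr RT → luciferase reagent 10 min → luminescence.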
Gal4-VP16 FLuc: counter-screen for ROR gamma inhibitors: Gal4-VP16 reporter; Drosophila S2 Gal4-VP16 UAS-luciferase, luminescence, 20 h; Potency, µM (highest dose often 53.6 µM), for the others: top-dose activity, negative = inhibition, hits mostly inhibitors; 3.5% of 310,000 active;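 further: Gal4-VP16 expression switched on by copper sulfate through the metallothionein promoter; nearly all actives have a fitted effect of over 50% in size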
Tau fluor counter: counter-screen for tau fibril formation inhibitors | tau K18 P301L (four-repeat tau fragment) Alexa594 fluorescence, heparin fibrillization | Potency, µM (titrated, usually from 57.7 µM), for the others: at the top dose activity change, negative = decrease | 0.93% of 280,000 active; further: nearly all actives have a fitted effect of over 55% in size
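Human K18 P301L tau (15 uM unlabeled plus 0.24 uM Alexa 594-labeled, final) in 100 mM sodium acetate pH 7 was mixed with compound and 20 uM heparin and incubated 6 hr at 37 C.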
Numbers without * were called inactive; [ ] = dose if it differs, or a comment. Rows were chosen to be rich in hits. Some 7.3% of all compounds tested hit in one or more screens of this group. The call rests on the fitted dose curve; in most records, active means well fitted curve in the direction sought with a large enough effect; inconclusive means small, poorly fitted or top-dose-only effect, or another doubt; inactive means no such curve, though single readings can be large; an effect the other way counts as inactive or inconclusive. On the % scale 0 is the no-effect control and ±100 the full control effect; potency means the concentration at half of the fitted maximal effect.

What do the screens show for `CCOC(=O)N1CCN(c2c(NCc3ccccc3Cl)c(=O)c2=O)CC1`?
Tau ThT inhib: 3.1%; Tau FP inhib: 5.4%; RORgamma inh: 1.7%; Gal4-VP16 FLuc: -5.2%; Tau fluor counter: 6.0%

How did O=C(CSc1ccccc1)Nc1ccc(S(=O)(=O)Nc2ncccn2)cc1 do in these assays?
Tau ThT inhib: -1.8%; Tau FP inhib: -5.8%; RORgamma inh: 12.6µM*; Gal4-VP16 FLuc: 4.8%; Tau fluor counter: 0.3%

Results for CN(C)c1ccc(C(O)Cc2nc3ccccc3n2C)cc1 (centres undefined) ?
RORgamma inh: -27.0%; Gal4-VP16 FLuc: -15.1%

What do the screens show for `COC1=C(OC)C(=O)c2ccccc2C1=O`?
Tau ThT inhib: 12.6µM*; Tau FP inhib: inconclusive; Tau fluor counter: -23.0%

How did Cc1ccc(/C=N\NC(=O)c2ccc3c(c2)OCO3)o1 do in these assays?
RORgamma inh: inconclusive; Gal4-VP16 FLuc: 2.6%

Results for COc1cc(C(C(=O)NCc2ccccc2)N(C(=O)c2snc(C(N)=O)c2N)C2CCCC2)cc(OC)c1OC (centres undefined) ?
RORgamma inh: 18.5%; Gal4-VP16 FLuc: -11.3%

How did Cc1ccc2c(c1)C1CN(C)CCC1N2C(=S)NC(=O)c1ccc(Br)cc1 (centres undefined) do in these assays?
Tau ThT inhib: -13.0%; Tau FP inhib: -4.0%; RORgamma inh: 0.112µM*; Gal4-VP16 FLuc: -72.9%; Tau fluor counter: -12.8%

What do the screens show for `COc1cccc(NC(=O)Nc2ccc3nc(C)c(C)nc3c2)c1`?
RORgamma inh: inconclusive; Gal4-VP16 FLuc: 18.8%

What do the screens show for `N#Cc1nc(COc2cccc(Cl)c2)oc1NCCc1ccccc1`?
Tau ThT inhib: inconclusive; Tau FP inhib: -7.3%; Tau fluor counter: inconclusive

Results for COc1ccc(Nc2cc(C)c3cc(NC(=O)COc4cccc(C)c4)ccc3n2)cc1 ?
Tau ThT inhib: 7.08µM*; Tau FP inhib: inconclusive; Tau fluor counter: 11.2µM*[quencher]

Results for NNC(=O)CCc1c[nH]c2ccccc12 ?
Tau ThT inhib: inconclusive; Tau FP inhib: -1.4%; RORgamma inh: inconclusive; Gal4-VP16 FLuc: -3.5%; Tau fluor counter: -27.1%

How did CN(C)c1ccc(C(CNC(=O)c2ccc(C#N)cc2)c2c[nH]c3ccccc23)cc1 (centres undefined) do in these assays?
Tau ThT inhib: inconclusive; Tau FP inhib: inconclusive; RORgamma inh: 6.4%; Gal4-VP16 FLuc: 0.2%; Tau fluor counter: 14.1µM*[quencher]

How did O=c1c(Br)c(Br)cnn1-c1ccccc1 do in these assays?
Tau ThT inhib: 31.6µM*; Tau FP inhib: inconclusive; RORgamma inh: 3.16µM*; Gal4-VP16 FLuc: 5.01µM*; Tau fluor counter: -6.0%

Results for CC(=O)C(Sc1ncnc2sc3c(c12)CCCC3)C(C)=O ?
Tau ThT inhib: -6.8%; Tau FP inhib: 8.0%; RORgamma inh: 11.2µM*; Gal4-VP16 FLuc: 15.8µM*; Tau fluor counter: -5.5%

Results for O=[N+]([O-])c1ccccc1/C=N/NC1=NS(=O)(=O)c2ccccc21 ?
Tau ThT inhib: 16.3%; Tau FP inhib: 6.8%; RORgamma inh: 1.6%; Gal4-VP16 FLuc: -9.2%; Tau fluor counter: 13.4%

How did Cc1ccc(OC(=S)Nc2ccc(F)cc2)cc1 do in these assays?
Tau ThT inhib: 4.1%; Tau FP inhib: 3.0%; RORgamma inh: -18.0%; Gal4-VP16 FLuc: 1.0%; Tau fluor counter: 3.4%

Results for O=C(O)c1ccc(N/N=C/C=C/c2ccccc2)cc1 ?
Tau FP inhib: -6.5%; RORgamma inh: 11.2µM*; Gal4-VP16 FLuc: 1.12µM*; Tau fluor counter: -25.9%

Results for Oc1c(N=NC(=S)Nc2ccccc2F)c2ccccc2n1Cc1cccc(Cl)c1 ?
Tau ThT inhib: inconclusive; Tau FP inhib: inconclusive; RORgamma inh: inconclusive; Gal4-VP16 FLuc: 3.55µM*; Tau fluor counter: -21.6%

High-throughput results as filed in PubChem.
